# High-throughput results: PubChem, Johns Hopkins Ion Channel Center
# KCNQ2 block = blocks the rat KCNQ2 potassium channel. AID 2156. O88943. 1.1% of 310,000 active. CHO-K1 KCNQ2, FluxOR thallium flux, 20 min; stronger effect = lower value. B-score at 10 µM;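 active = fluorescence ratio B-score at most minus 3 library SDs, with starting brightness B-score within 2 library SDs, cut at about -5.5 in these data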
# KCNQ2 enhance = KCNQ2 (rat) channel potentiation; O88943; CHO-K1 KCNQ2, FluxOR thallium flux fluorescence; stronger effect = higher value; B-score at 10 µM; 0.54% of 310,000 active; AID 2239;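 active = fluorescence ratio B-score at least 3 SD of library B-scores, with initial fluorescence B-score within 3 of them, cut at about 5.3 in these data; same plate scores as AID 2156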;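 also: B-score of peak minus minimum over baseline fluorescence ratio after K+ and Tl+ stimulus; positive B-score means potentiation of KCNQ2 with more thallium influx and brighter signal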
# Hits are given with their value; n = inactive; x = no result shown. In the library only some 1.6% were active in any assay of this set; here they are far more common.
SMILES,KCNQ2 block,KCNQ2 enhance
O=C(Nc1ccc(S(=O)(=O)N2CCOCC2)cc1)c1cccnc1,n,n
COc1ccc2nc(N3CCCCC3)c(/C=C3\SC(=S)NC3=O)cc2c1,n,11
Cn1c(SCC(=O)N2c3ccccc3CCc3ccccc32)nnc1-c1ccc(O)cc1,-5.77,n
COc1ccc(S(=O)(=O)NCC2CC3C=CC2C3)cc1OC (stereo not given),n,n
CCOc1ccc(NCCC(O)c2ccc(F)cc2)cc1 (stereo not given),n,x
O=C(NC1CCCC1)c1cc(-c2ccc(Cl)cc2)on1,n,x
COC(=O)C1=C(C)Nc2c(c(=O)n(C)c(=O)n2C)C1c1ccc(Cl)cc1 (stereo not given),n,n
Cc1ccccc1/C(N)=N/OC(=O)N1c2ccccc2Sc2ccccc21,-5.84,n
O=C(C1=C[C@@H](C2CCCCC2)C[C@@H](OCCCCO)O1)N1CCN(Cc2ccccc2)CC1,-5.7,n
O=C(NCC1CCCO1)c1cccc2ccccc12 (stereo not given),n,n
CC1CCCCN1C(=O)CN1CCC(c2nc3ccc(Cl)cc3[nH]2)CC1 (stereo not given),n,x
CCN(CC)C(=O)Cn1c(=O)oc2ccccc21,n,x
CCc1ccc(NC(=O)Cn2cccc2)cc1,n,x
CCOC(=O)Cn1c(S(=O)(=O)Cc2ccc(Cl)cc2)nc(-c2ccccc2)c1-c1ccccc1,-6.52,n
O=C(NCC1(N2CCCCC2)CCCCC1)C1CC(=O)N(c2ccc3c(c2)OCCO3)C1 (stereo not given),n,x
O=C(Nc1ccc2[nH]c(=S)sc2c1)c1ccccc1,n,16
COC(=O)C1=C(C)N(Cc2ccccc2)C(=S)N[C@H]1c1cccc(F)c1,n,x
N#CC1=C(SCC(=O)c2ccccc2)NC2=C(C(=O)CCC2)C1c1ccco1 (stereo not given),n,n
COc1ccccc1C(=O)Nc1c(C(=O)N(CCN(C)C)Cc2ccco2)oc2ccccc12,-7,n
Cc1ccc(C(=O)N2c3ccccc3N(Cc3ccccc3)C(=O)C2(C)C)cc1,-5.6,n
Cc1cccnc1Nc1nc(-c2ccc(F)cc2)cs1,-7.2,n
C/C(=N\NC(=O)c1c[nH]c2ccccc12)c1ccccn1,n,x
C/C(=N\NC(=O)c1nc2ccccn2c1C)c1cc2ccccc2o1,n,n
COc1ccc(C(=O)Nc2sc(C)c(-c3ccccc3)c2C#N)cc1OC,-6.4,n
CCOC(=O)COc1c(OC)cc(Cl)cc1C1Nc2ccccc2C(=O)N1c1ccccc1 (stereo not given),-5.62,n
SMILES,KCNQ2 block,KCNQ2 enhance
CCCCc1ccc(NC(=O)c2ccc(N(C)S(C)(=O)=O)cc2)cc1,n,x
COc1ccc(CNC(=O)c2ccccc2SCC(=O)N2CCCC2)cc1OC,n,n
COc1ccc(NC(=O)COc2ccccc2C)cc1S(=O)(=O)N1CCCCC1,n,x
C/C(=N\NC(=O)c1nnn(-c2nonc2N)c1CN1CCCCCC1)c1ccc(Br)cc1,n,x
COc1ccc(CNc2ncc(-c3ccccc3)n2C)c(OC)c1OC,n,n
Cc1ccc(Nc2nc(N)c3ccccc3n2)cc1C,n,x
CCCC(c1nnnn1CS(=O)(=O)c1ccc(C)cc1)N1CCN(c2ccc(F)cc2)CC1 (stereo not given),n,x
Cc1ccc(C)c(S(=O)(=O)NCc2ccc(C(=O)NCc3ccccn3)cc2)c1,n,x
O=C(CSc1cccc(C(F)(F)F)c1)NCc1ccccc1,n,16
COC(=O)C1=NN(C(=O)c2ccccc2)C(C)(O)C1 (stereo not given),n,n
Cc1ccc(C(=O)OCC(=O)NC2CCCC2)cc1,n,n
COc1ccc(CN(C)C(=O)c2cc(-c3ccccc3)nc3ccc(C)cc23)c(OC)c1OC,-5.7,n
Cc1c(Cl)cccc1NC(=O)CN1CCC(C(O)(c2ccccc2)c2ccccc2)CC1,-6.2,n
C(=N\N(c1ccccc1)c1ccccc1)/c1ccccn1,-6.2,n
COc1ccc(OC)c(C(=O)NC(CC(N)=O)c2ccc(NCC3CC3)c([N+](=O)[O-])c2)c1 (stereo not given),n,x
CCC(=O)c1ccc(OCC(O)CNCc2ccc(F)cc2)cc1 (stereo not given),n,n
Cc1ccc(CC(=O)Nc2ccc(C(=O)N3CCOCC3)cc2)cc1,n,x
O=C(CN(c1ccc(Cl)cc1)S(=O)(=O)c1ccccc1)N1CCN(c2ccccc2)CC1,-7.4,n
O=C(Cc1ccc(F)cc1)NC1CCS(=O)(=O)C1 (stereo not given),n,n
COc1ccccc1NC(=O)CCN1C(=O)C2CC=CCC2C1=O (stereo not given),n,x
COc1cccc2cc(-c3nnc(SCC(=O)Nc4ccc(NC(C)=O)cc4)n3C)oc12,n,n
C/C(=N\NC(=O)C1CC1)c1ccc(N2CCOCC2)cc1,n,n
Cc1ccc(C)c(NC(=O)C2CCN(S(=O)(=O)c3ccc4c(c3)NC(=O)CO4)CC2)c1,n,n
Cc1cccc(NC(=O)c2ccc(NC(C)c3ccccc3)c([N+](=O)[O-])c2)n1 (stereo not given),n,x
C=CCN1C(=O)SC(Cc2cccc(OC)c2O)C1=O (stereo not given),n,n
SMILES,KCNQ2 block,KCNQ2 enhance
Cc1nc(SCC(=O)NCc2ccco2)c2c(C)c(C)sc2n1,n,x
Cc1ccnc(OC(C(=O)O)C(OCc2ccccc2)(c2ccccc2)c2ccc(C(F)(F)F)cc2)n1 (stereo not given),-6.1,n
COC(=O)NNC(=O)C(C)Oc1ccc(Cl)cc1Cl (stereo not given),n,x
CCOC(=O)c1cnn(-c2ccccc2)c1-n1cccc1C(=O)C(=O)Nc1ccccc1C(F)(F)F,-7,n
CCCCN(C)C(=O)c1oc2ccc(S(=O)(=O)N3CCCCCC3)cc2c1C,-5.63,n
COc1ccccc1C(=O)NC(=Nc1nc2ccccc2o1)NC(=O)c1ccccc1OC,-14,n
COc1ccc(C(CNC(=O)C(CCSC)NC(=O)c2ccccc2OC)N2CCCCC2)cc1 (stereo not given),n,x
Cc1ccc(S(=O)(=O)N[C@@H](C)C(=O)N2CCC(C(=O)N[C@@H](Cc3ccccc3)C(=O)O)CC2)cc1,n,x
CCc1noc(C)c1C(=O)N(CC)c1nc2c(C)cccc2s1,n,x
Cc1cc(Cl)n2c(nc3cc(F)c(F)cc32)c1C#N,-13,n
Cc1nn(C)c(C(=O)NNC(=S)Nc2ccc(F)cc2)c1[N+](=O)[O-],n,x
Cc1cc(OCC(=O)N2CCc3ccccc3C2)c2c(-c3ccccc3)cc(=O)oc2c1,-7.5,n
Cn1cc(S(=O)(=O)N2CCOCC2)cc1C(=O)NCc1ccccc1Cl,n,x
CC(C)C/C=C1\CCc2c([nH]c3ccccc23)C1=O,n,n
COc1cc(OC)c(C2=NOC(C(=O)N3CCCc4ccccc43)C2)cc1Cl (stereo not given),n,n
O=C1CC(N2CCN(C3CC(=O)N(CCc4ccccc4)C3=O)CC2)C(=O)N1CCc1ccccc1 (stereo not given),n,n
CCOC(=O)c1c(NC(=O)/C=C/C(=O)O)sc(C)c1-c1ccc(C(C)(C)C)cc1,n,7
O=C(OCC(=O)N(CCc1ccccc1)Cc1ccccc1)c1ccccc1NCCO,-6.5,n
O=C(COc1ccc(Br)cc1)N1CCc2ccccc2C1,-6.5,n
Cc1ccc(-c2cc(C(=O)NC3=NCCS3)c3cc(Br)ccc3n2)o1,-6.3,n
O=C1c2ccccc2OC2(C=Cc3ccccc3O2)N1Cc1ccccc1 (stereo not given),-8.3,n
CCC1=NN(C(=O)c2ccc([N+](=O)[O-])cc2)C(O)(c2ccccc2)C1 (stereo not given),n,n
